Source: PubChem BioAssay (EPA / NIEHS)
Calls of active or inactive are those of the source. The calls were made as follows: active = hit-call score of the fitted dose curve at least 0.9, where 1 is the maximum; inactive = score below 0.9.

Assays:
[1] = APR_HepG2_CellCycleArrest_24hr: Apredica 24-hour HepG2 Assay for Cell Cycle Arrest (AID 2282905); conditions: imaging, actives raise or lower the signal;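 also: cell cycle arrest scored as ratio of 2N to 4N nuclear DNA content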
Summary of the method: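 After 24 h exposure at 0.39–200 uM in 0.5% DMSO, fixed cells received Hoechst 33342 staining. Imaging quantified per-nucleus DNA content; gain or loss fitted against DMSO controls.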

[2] = APR_HepG2_NuclearSize_24hr: Apredica 24-hour HepG2 Assay for Nuclear Size (AID 2282907); conditions: high-content imaging, actives raise or lower the signal
Summary of the method: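 Nuclear size from Hoechst 33342-stained, formaldehyde-fixed HepG2 nuclei imaged by high-content microscopy, after 24 h dosing at ten concentrations from 0.39 to 200 uM in 0.5% DMSO; gain or loss relative to DMSO baseline.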

[3] = APR_HepG2_CellLoss_24hr: Apredica 24-hour HepG2 Assay for Cell Loss (AID 2282908); conditions: high-content imaging;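 as to AC50: fit in both directions so a hit may be cell loss or gain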
Summary of the method: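 Nuclei stained with Hoechst 33342 after formaldehyde fixation (3.7%) were imaged at 20x to count cells. Exposure lasted 24 hr, at ten concentrations from 0.39 to 200 uM in duplicate, with 0.5% v/v DMSO. Fit bidirectional, relative to DMSO.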

[4] = APR_HepG2_MicrotubuleCSK_24hr: Apredica 24-hour HepG2 Assay for Microtubule CSK Stabilty (AID 2282909); conditions: HepG2 microtubule cytoskeleton imaging, actives raise or lower the signal
Summary of the method: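 Fixed HepG2 cells were stained for alpha-tubulin and imaged after 24 hr exposure to ten concentrations spanning 0.39–200 uM in 0.5% DMSO. Signal change was fitted in both directions relative to DMSO; taxol was the positive control.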

[5] = APR_HepG2_MitoticArrest_24hr: Apredica 24-hour HepG2 Assay for Mitotic Arrest (AID 2282910); conditions: high-content imaging, actives raise or lower the signal
Summary of the method: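 HepG2, 24 hr dosing, 0.39–200 uM, 0.5% DMSO final. Formaldehyde-fixed, Triton-permeabilised, anti-phospho-histone H3 plus Hoechst. ArrayScan imaging at 20x; bidirectional fit vs DMSO baseline.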

[6] = APR_HepG2_MitoMembPot_24hr: Apredica 24-hour HepG2 Assay for Mitochondrial Membrane Potential (AID 2282911); conditions: imaging, actives raise or lower the signal
Summary of the method: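 Human hepatoma HepG2 cultures received ten compound concentrations up to 200 uM for 24 hr. Membrane-potential dye signal, captured by automated fluorescence microscopy, was scored for gain or loss against DMSO controls.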

[7] = APR_HepG2_MitoMass_24hr: Apredica 24-hour HepG2 Assay for Mitochondrial Mass (AID 2282912); conditions: high-content imaging, actives raise or lower the signal
Summary of the method: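 Endpoint is MitoTracker Red CMXRos (250 nM, 30 min, pre-fixation) intensity from 20x high-content imaging, nuclei located by Hoechst. Human HepG2 cells received ten concentrations from 0.39 to 200 uM in 0.5% DMSO for 24 hr, duplicate wells. Bidirectional fit relative to DMSO.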

[8] = APR_HepG2_p53Act_24hr: Apredica 24-hour HepG2 Assay for p53 Activation (AID 2282913); conditions: high-content imaging, actives raise or lower the signal;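 also: p53 protein immunofluorescence averaged per cell in HepG2 with Hoechst nuclei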
Summary of the method: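 Automated fluorescence imaging quantifies p53 immunostaining in HepG2 cells after a 24 hr exposure (0.39–200 uM, duplicate, 0.5% DMSO). Nuclei are located by Hoechst 33342 staining.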

[9] = APR_HepG2_CellCycleArrest_72hr: Apredica 72-hour HepG2 Assay for Cell Cycle Arrest (AID 2282914); conditions: high-content imaging, actives raise or lower the signal
Summary of the method: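 Cell cycle arrest in HepG2 was scored from nuclear DNA content after 72 hr compound treatment (0.39–200 uM). Activity, either gain or loss, was fitted against the DMSO baseline.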

[10] = APR_HepG2_CellLoss_72hr: Apredica 72-hour HepG2 Assay for Cell Loss (AID 2282915); conditions: high-content imaging
Summary of the method: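 HepG2 cells exposed 72 h to compound at 0.39–200 uM (10 concentrations, duplicate) in 0.5% DMSO. Fixed with 3.7% formaldehyde and Hoechst 33342-stained. Imaged at 20x; nuclear count gives cell number, fitted bidirectionally versus DMSO.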

[11] = APR_HepG2_P-H2AX_72hr: Apredica 72-hour HepG2 Assay for H2AX Phosphorylation (AID 2282916); conditions: imaging, actives raise or lower the signal;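 also: phospho-histone H2A.x immunostain intensity per cell marking DNA damage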
Summary of the method: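 Phospho-histone H2A.x immunofluorescence, multiplexed with Hoechst and c-Jun, quantified by high-content imaging. Compounds applied to HepG2 for 72 h across ten concentrations (0.39–200 uM, 0.5% DMSO), in duplicate; DMSO baseline.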

[12] = APR_HepG2_MitoMembPot_72hr: Apredica 72-hour HepG2 Assay for Mitochondrial Membrane Potential (AID 2282917); conditions: imaging, actives raise or lower the signal
Summary of the method: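 HepG2 cells dosed 72 hr with compound at 0.39–200 uM in duplicate, 0.5% v/v DMSO final. Mitochondria stained with 250 nM MitoTracker Red CMXRos for 30 min before formaldehyde fixation, imaged by high-content fluorescence; bidirectional fit versus DMSO.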

[13] = APR_HepG2_MitoticArrest_72hr: Apredica 72-hour HepG2 Assay for Mitotic Arrest (AID 2282918); conditions: high-content imaging, actives raise or lower the signal
Summary of the method: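 Mitotic arrest in HepG2 is scored from phospho-histone H3 staining after 72 hr dosing across 0.39–200 uM, with DMSO at 0.5% v/v. Nuclei are identified by Hoechst 33342 and fluorescence intensity is quantified per cell.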

[14] = APR_HepG2_MicrotubuleCSK_72hr: Apredica 72-hour HepG2 Assay for Microtubule CSK Stabilty (AID 2282919); conditions: HepG2 microtubule cytoskeleton, high-content imaging, actives raise or lower the signal
Summary of the method: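 HepG2, 72 hr cmpd exposure, 0.39–200 uM (10 pts, duplicate), 0.5% DMSO. 3.7% formaldehyde fix, 0.5% Triton perm, anti-alpha-tubulin/Cy5 plus Hoechst. HCS fluorescence intensity; bidirectional fit vs DMSO baseline; taxol as positive control.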

[15] = APR_HepG2_P-H2AX_24hr: Apredica 24-hour HepG2 Assay for H2AX Phosphorylation (AID 2282920); conditions: high-content imaging, actives raise or lower the signal
Summary of the method: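 Signal comes from a FITC-labeled secondary detecting phospho-histone H2A.x in fixed HepG2 cells, quantified by automated imaging at 20x. Dosing ran 24 hr across 0.39–200 uM with 0.5% v/v DMSO.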

[16] = APR_HepG2_StressKinase_24hr: Apredica 24-hour HepG2 Assay for Stress Kinase (AID 2282922); conditions: HepG2 stress kinase (phospho-c-Jun) imaging, actives raise or lower the signal
Summary of the method: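 Read-out: phospho-c-Jun immunofluorescence (Cy3 secondary) quantified by high-content imaging at 20x, nuclei defined by Hoechst 33342. Human HepG2 liver cells dosed 24 hr, 0.39–200 uM, DMSO 0.5% v/v; gain or loss of signal fitted relative to DMSO.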

[17] = APR_HepG2_NuclearSize_72hr: Apredica 72-hour HepG2 Assay for Nuclear Size (AID 2282925); conditions: high-content imaging, actives raise or lower the signal
Summary of the method: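 Read-out: nuclear diameter from Hoechst 33342 images (ArrayScan, 20x, six fields/well), via cell-cycle image analysis. HepG2 were dosed 0.39–200 uM for 72 hr in 0.5% DMSO. Bidirectional fit relative to DMSO.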

[18] = APR_HepG2_StressKinase_72hr: Apredica 72-hour HepG2 Assay for Stress Kinase (AID 2282921); conditions: HepG2 stress kinase (phospho-c-Jun) imaging, actives raise or lower the signal
Summary of the method: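 Stress kinase signal is phospho-c-Jun immunofluorescence (1:500 primary, Cy3 secondary) in fixed, permeabilized human HepG2 cells imaged at 20x. Exposure lasted 72 hr over ten concentrations from 0.39 to 200 uM, 0.5% DMSO, in duplicate. Bidirectional fit versus DMSO.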

[19] = APR_HepG2_p53Act_72hr: Apredica 72-hour HepG2 Assay for p53 Activation (AID 2282923); conditions: high-content imaging, actives raise or lower the signal;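 also: average cellular p53 protein immunofluorescence intensity in HepG2 cells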
Summary of the method: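 After 72 h with compound (ten points, 0.39 to 200 uM, final DMSO 0.5% v/v), fixed HepG2 cells were labelled with sheep anti-p53 and Hoechst 33342 and imaged; gain or loss versus DMSO scored.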

[20] = APR_HepG2_MitoMass_72hr: Apredica 72-hour HepG2 Assay for Mitochondrial Mass (AID 2282924); conditions: high-content imaging, actives raise or lower the signal;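 also: MitoTracker Red CMXRos stain intensity per cell imaged as mitochondrial mass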
Summary of the method: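 Read-out: MitoTracker Red fluorescence intensity from automated imaging (20x, six fields per well) in human HepG2 liver cells. Dosing ran 72 hr, 0.39–200 uM, 0.5% DMSO; bidirectional curve fitting versus DMSO baseline.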

## CC(C)(C)OOC(=O)c1ccccc1
[1]
  outcome: inactive
[2]
  AC50: 38.6 µM (active)
[3]
  AC50: 33.3 µM (active)
[4]
  AC50: 48.2 µM (active)
[5]
  AC50: 20.5 µM (active)
[6]
  AC50: 33.8 µM (active)
[7]
  AC50: 34.1 µM (active)
[8]
  AC50: 22.8 µM (active)
[9]
  AC50: 21.8 µM (active)
[10]
  AC50: 26.6 µM (active)
[11]
  AC50: 35.1 µM (active)
[12]
  AC50: 20.1 µM (active)
[13]
  AC50: 23.1 µM (active)
[14]
  outcome: inactive
[15]
  AC50: 16.4 µM (active)
[16]
  outcome: inactive
[17]
  outcome: inactive

## Nc1ccc(Cc2ccc(N)cc2)cc1
[1]
  outcome: inactive
[3]
  outcome: inactive
[4]
  outcome: inactive
[5]
  outcome: inactive
[6]
  outcome: inactive
[7]
  outcome: inactive
[8]
  outcome: inactive
[9]
  outcome: inactive
[10]
  outcome: inactive
[11]
  outcome: inactive
[12]
  outcome: inactive
[13]
  outcome: inactive
[14]
  outcome: inactive
[15]
  outcome: inactive
[18]
  outcome: inactive
[16]
  outcome: inactive
[19]
  outcome: inactive
[17]
  outcome: inactive

## OCCCl
[1]
  outcome: inactive
[2]
  outcome: inactive
[3]
  outcome: inactive
[4]
  outcome: inactive
[5]
  outcome: inactive
[6]
  outcome: inactive
[7]
  outcome: inactive
[8]
  outcome: inactive
[9]
  outcome: inactive
[10]
  outcome: inactive
[11]
  outcome: inactive
[12]
  outcome: inactive
[13]
  outcome: inactive
[14]
  outcome: inactive
[15]
  outcome: inactive
[16]
  outcome: inactive
[20]
  outcome: inactive
[17]
  outcome: inactive

## c1ccc2c(c1)-c1cccc3cccc-2c13
[1]
  outcome: inactive
[3]
  AC50: 85.7 µM (active)
[4]
  outcome: inactive
[5]
  AC50: 107 µM (active)
[6]
  outcome: inactive
[7]
  outcome: inactive
[8]
  outcome: inactive
[9]
  AC50: 111 µM (active)
[10]
  AC50: 106 µM (active)
[11]
  AC50: 108 µM (active)
[12]
  outcome: inactive
[13]
  AC50: 87.1 µM (active)
[14]
  outcome: inactive
[15]
  outcome: inactive
[18]
  outcome: inactive
[16]
  outcome: inactive
[19]
  outcome: inactive
[20]
  outcome: inactive
[17]
  outcome: inactive

## Cc1ccc(N=C=O)cc1N=C=O
[1]
  outcome: inactive
[3]
  outcome: inactive
[4]
  outcome: inactive
[5]
  outcome: inactive
[6]
  outcome: inactive
[7]
  outcome: inactive
[8]
  outcome: inactive
[9]
  outcome: inactive
[10]
  outcome: inactive
[11]
  outcome: inactive
[12]
  outcome: inactive
[13]
  outcome: inactive
[14]
  outcome: inactive
[15]
  outcome: inactive
[18]
  outcome: inactive
[16]
  outcome: inactive
[19]
  outcome: inactive
[17]
  outcome: inactive

## CCC[CH2][Sn]([Cl])([CH2]CCC)[CH2]CCC
[1]
  AC50: 100 µM (active)
[3]
  AC50: 1.12 µM (active)
[4]
  AC50: 0.908 µM (active)
[5]
  AC50: 0.336 µM (active)
[6]
  outcome: inactive
[7]
  AC50: 100 µM (active)
[8]
  AC50: 0.388 µM (active)
[9]
  AC50: 0.0548 µM (active)
[10]
  AC50: 0.574 µM (active)
[11]
  AC50: 0.0111 µM (active)
[12]
  outcome: inactive
[13]
  AC50: 0.0382 µM (active)
[14]
  outcome: inactive
[15]
  AC50: 1.41 µM (active)
[18]
  outcome: inactive
[16]
  AC50: 3.39 µM (active)
[19]
  AC50: 0.0297 µM (active)
[20]
  AC50: 0.0466 µM (active)
[17]
  outcome: inactive

## Nc1ccc(N=Nc2ccccc2)cc1
[1]
  AC50: 75.5 µM (active)
[2]
  outcome: inactive
[3]
  outcome: inactive
[4]
  outcome: inactive
[5]
  outcome: inactive
[6]
  outcome: inactive
[7]
  outcome: inactive
[8]
  outcome: inactive
[9]
  AC50: 23.6 µM (active)
[10]
  AC50: 99.4 µM (active)
[11]
  AC50: 63.4 µM (active)
[15]
  outcome: inactive
[18]
  outcome: inactive
[16]
  outcome: inactive
[19]
  AC50: 71.1 µM (active)
[17]
  outcome: inactive
